{
  "source": "the supplement of paper PMC10121225",
  "data": [
    {"test_system": "hN + hpA co-culture (H1 iNGN2 human neurons + human primary astrocytes)", "assay": "presynaptic density (SYNAPSIN1 puncta per MAP2 neurite area), Z-score vs DMSO controls; higher = more presynaptic puncta (synapse-promoting)", "details": "3 µM; 72 h", "values": [
      {"smiles": "CCc1cccc2c3c([nH]c12)C(CC)(CC(=O)O)OCC3", "note": "(stereo not drawn) [Etodolac]", "presynaptic density (Z-score)": -1.87},
      {"smiles": "CN(C)C(=O)[C@H](O)[C@H](Cc1ccccc1)NC(=O)c1cc2cc(Cl)ccc2[nH]1", "presynaptic density (Z-score)": -0.264},
      {"smiles": "Nc1nc(N)c2nc(-c3cccc(O)c3)c(-c3cccc(O)c3)nc2n1", "presynaptic density (Z-score)": 1.05},
      {"smiles": "CCOc1nc2cccc(C(=O)O)c2n1Cc1ccc(-c2ccccc2-c2nnn[nH]2)cc1", "note": "[Candesartan]", "presynaptic density (Z-score)": 0.323},
      {"smiles": "COc1cc2c(cc1O)CC[C@@H]1[C@@H]2CC[C@]2(C)[C@@H](O)CC[C@@H]12", "note": "[2-Methoxyestradiol (2-MeOE2)]", "presynaptic density (Z-score)": -0.808},
      {"smiles": "CN1C(=O)C(Cc2c[nH]c3ccccc23)NC1=S", "note": "(stereo not drawn) [5-(1H-Indol-3-ylmethyl)-3-methyl-2-thioxo-4-imidazolidinone]", "presynaptic density (Z-score)": -0.458},
      {"smiles": "Cc1nc2c(-c3cnc(N)nc3)nc(N3CCOCC3)nc2n1C(C)C", "presynaptic density (Z-score)": 1.07},
      {"smiles": "CC(C)C[C@H](NC(=O)[C@H](Cc1ccccc1)NC(=O)c1cnccn1)B(O)O", "note": "[Bortezomib (PS-341)]", "presynaptic density (Z-score)": -3.27},
      {"smiles": "Cc1nc(C(=O)NCC(=O)O)c(O)c2ccc(Oc3ccccc3)cc12", "presynaptic density (Z-score)": 0.792},
      {"smiles": "CNC(=O)c1ccc2cc([C@@]3(O)CCn4cncc43)ccc2c1", "note": "[TAK-700 (Orteronel)]", "presynaptic density (Z-score)": 0.215},
      {"smiles": "Cc1ccc2c(=O)c3cccc(CC(=O)O)c3oc2c1C", "note": "[DMXAA (Vadimezan)]", "presynaptic density (Z-score)": -1.15},
      {"smiles": "Cc1ccc(S(=O)(=O)OCC(=O)Nc2ccc(C(=O)O)c(O)c2)cc1", "presynaptic density (Z-score)": -0.554},
      {"smiles": "CC(C(O)c1ccc(O)cc1)N1CCC(Cc2ccccc2)CC1", "note": "(stereo not drawn) [Ifenprodil Tartrate_Selleck]", "presynaptic density (Z-score)": -0.233},
      {"smiles": "CCCC(C)NC(=O)c1ccc(Cl)c(Cl)c1", "note": "(stereo not drawn)", "presynaptic density (Z-score)": -0.211},
      {"smiles": "COc1cc(-c2ncn(/C=C\\C(=O)OC(C)C)n2)cc(C(F)(F)F)c1", "presynaptic density (Z-score)": -0.959},
      {"smiles": "COc1ccc2cc(-c3nc(-c4ccc([S+](C)[O-])cc4)[nH]c3-c3ccncc3)ccc2c1", "note": "(stereo not drawn) [Tie2 kinase inhibitor]", "presynaptic density (Z-score)": -0.787},
      {"smiles": "Cc1[nH]c(/C=C2\\C(=O)Nc3ccc(S(=O)(=O)N(C)c4cccc(Cl)c4)cc32)c(C)c1C(=O)N1CCN(C)CC1", "presynaptic density (Z-score)": 0.365},
      {"smiles": "CNC(=O)c1cc(Oc2ccc(NC(=O)Nc3cc(C(C)(C)C)nn3-c3ccc4ncccc4c3)c(F)c2)ccn1", "note": "[DCC-2036 (Rebastinib)]", "presynaptic density (Z-score)": 0.594},
      {"smiles": "C[C@H](N[C@@H](CCc1ccccc1)C(=O)O)C(=O)N1CCC[C@H]1C(=O)O", "presynaptic density (Z-score)": -0.963},
      {"smiles": "c1ccc(NCc2ccc(CNc3ccccn3)cc2)nc1", "presynaptic density (Z-score)": -0.658},
      {"smiles": "O=C(Cc1ccc(-c2ccc(OCCN3CCOCC3)cc2)cn1)NCc1ccccc1", "presynaptic density (Z-score)": -5.26},
      {"smiles": "C[C@]1(O)C[C@@H](c2nc(-c3ccc4ccc(-c5ccccc5)nc4c3)c3c(N)nccn32)C1", "note": "[OSI-906 (Linsitinib)]", "presynaptic density (Z-score)": 0.349},
      {"smiles": "COc1ccc2c(c1)c(CC(=O)N1CCOCC1)c(C)n2C(=O)c1ccc(Cl)cc1", "presynaptic density (Z-score)": -0.448},
      {"smiles": "COc1cc(Nc2ncc(F)c(Nc3ccc4c(n3)N(COP(=O)(O)O)C(=O)C(C)(C)O4)n2)cc(OC)c1OC", "note": "[Fostamatinib (R788)]", "presynaptic density (Z-score)": 0.149},
      {"smiles": "CC(C)c1noc(N2CCC(COc3ccc(-c4ccc(S(C)(=O)=O)cc4)nc3)CC2)n1", "presynaptic density (Z-score)": 0.0886},
      {"smiles": "COc1ccc(-n2nc(C(N)=O)c3c2C(=O)N(c2ccc(N4CCCCC4=O)cc2)CC3)cc1", "note": "[Apixaban]", "presynaptic density (Z-score)": 0.0881},
      {"smiles": "CC(C)c1onc(-c2c(Cl)cccc2Cl)c1COc1ccc(/C=C/c2cccc(C(=O)O)c2)c(Cl)c1", "presynaptic density (Z-score)": -0.576},
      {"smiles": "CCCC(=O)Nc1cccc(NC(=O)c2ccccc2Br)c1", "presynaptic density (Z-score)": -0.374},
      {"smiles": "COc1ccc(CNCc2cccc3ccccc23)cc1", "presynaptic density (Z-score)": -1.02},
      {"smiles": "O=S(=O)(c1ccccc1)N(CC(F)(F)F)c1ccc(C(O)(C(F)(F)F)C(F)(F)F)cc1", "presynaptic density (Z-score)": -0.732},
      {"smiles": "Cc1c(C(=O)Nc2ccc(N3C[C@@H](C)O[C@@H](C)C3)nc2)cccc1-c1ccc(OC(F)(F)F)cc1", "note": "[LDE225 (NVP-LDE225,Erismodegib)]", "presynaptic density (Z-score)": 0.612},
      {"smiles": "CCc1nc(N)nc(N)c1-c1ccc(Cl)cc1", "presynaptic density (Z-score)": -0.391},
      {"smiles": "COc1ccc(C(=O)Nc2sc3c(c2C(N)=O)CCCC3)cc1OC", "presynaptic density (Z-score)": 0.457},
      {"smiles": "O=C(Nc1ccccc1)N1CCN(c2nc(-c3ccccc3)ns2)CC1", "presynaptic density (Z-score)": -0.242},
      {"smiles": "C=CC(=O)Nc1cccc(Oc2nc(Nc3ccc(N4CCN(C)CC4)cc3OC)ncc2Cl)c1", "presynaptic density (Z-score)": -0.275},
      {"smiles": "CNC(=O)c1ccccc1Nc1nc(Nc2ccc(N3CCOCC3)cc2OC)ncc1Cl", "presynaptic density (Z-score)": 0.092},
      {"smiles": "O=C(N/N=C/c1ccc(O)c(O)c1)c1cc2ccccc2cc1O", "presynaptic density (Z-score)": -0.146},
      {"smiles": "COc1cc(N2CCC(N)CC2)ccc1Nc1ncc(Cl)c(-c2c[nH]c3ccccc23)n1", "presynaptic density (Z-score)": -0.26}
    ]}
  ]
}
